An excerpt weighted towards active compounds, which were near 19% of everything screened.
DT40 TDP1 CPT = growth inhibition of DT40 Tdp1-/-;hTDP1 cells with camptothecin (screen for TDP1 inhibitors) | chicken DT40 Tdp1-/-;hTDP1 cells + 20 nM CPT, ATP luminescence, 48 h | Potency, µM (doses to about 46.2 µM), for inactives: at the highest dose activity change, negative = growth inhibition, usual class: inhibitors | 12% of 420,000 active; further: potency means the concentration at half of the fitted maximal effect; nearly all actives have a fitted effect of over 55% in size
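Chicken DT40 Tdp1-/- cells complemented with human TDP1, 400 cells/well, exposed to compounds plus 20 nM camptothecin for at least 48 h at 37 C; viability read as ATP content by CellTiter-Glo luminescence.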
HT1080-NT tox = kills 2HG-producing HT-1080-NT fibrosarcoma cells; 1.6% of 360,000 active; Potency, µM (top dose mostly 46.1 µM), for the others: at the highest dose activity, negative = less viability, actives largely listed as cytotoxic; HT-1080-NT fibrosarcoma viability, CellTiter-Glo ATP luminescence, 48 h;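 further: NT is the 2HG producing partner of a matched IDH1 knockdown line; potency means the concentration at half of the fitted maximal effect; 0% = DMSO-treated cells and -100% = media-only wells without cells; nearly all actives have a fitted effect of over 55% in size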
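Viability of the 2HG-overproducing fibrosarcoma line after 48 hours of compound exposure at 37 degrees C was determined by luminescence with CellTiter-Glo, and concentration-effect curves were then fitted and categorized.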
IL1B secr inh = blocks inflammasome-driven IL-1 beta release. THP-1 LPS/ATP IL-1B secretion, AlphaLISA, 16 h; active compounds read low. activity change, % at 57.5 µM. 4.7% of 360,000 active; in the data active means activity change below about -50%; inconclusive means mostly about -30% to -49%
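THP-1 cells pretreated 1 hr with compounds (up to 57.5 uM final), then stimulated with LPS (250 ng/mL final) plus ATP (1.25 mM final); secreted IL-1B measured by AlphaLISA after 16 hr, decreased signal indicating inhibition.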
ELG1 DNA repair = inhibitors of ELG1-dependent DNA repair in HEK293T cells | HEK293T ELG1-luciferase reporter, luminescence, 16 h; DNA damage induced by 5-fluorouridine | 2.3% of 330,000 active | AID 504467 | Potency, µM (series often up to 46.1 µM), for the others: at the highest dose activity change, negative = inhibition, most hits filed as inhibitors; further: potency means the concentration at half of the fitted maximal effect; nearly all actives have a fitted effect of over 55% in size
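Quantitative HTS, concentration-response format. 2,000 cells/well co-treated with 5-fluorouridine and compound, 16 hr in 5% CO2 at 37 °C; ONE-Glo luminescence read after 30 min.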
HT1080 IDH1KD tx = HT-1080 IDH1 knockdown cell toxicity (counter line) | Potency, µM (top dose mostly 46.1 µM), inactives show top-dose activity, negative = toxicity, most hits filed as cytotoxic | 2% of 360,000 active | AID 686971 | HT-1080 IDH1 knockdown viability, ATP luminescence, 48 h;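 further: potency means the concentration at half of the fitted maximal effect; 0% = DMSO wells and -100% = cell-free medium wells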
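Assay cells: HT-1080 with IDH1 knockdown, 750 per well, RPMI/5% FBS. Exposure: 48 h at 37 °C following 2 h pre-incubation. Read: CellTiter-Glo luminescence; fitted concentration-response, curve class assigned.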
DT40 TDP1 no CPT = qHTS for Inhibitors of human tyrosyl-DNA phosphodiesterase 1 (TDP1): qHTS in cells in absence of CPT; 15% of 420,000 active; Potency, µM (doses to about 46.2 µM), for the others: top-dose activity change, negative = growth inhibition, hits mostly inhibitors; AID 686978, 2013; DT40 Tdp1-/- hTDP1 cells, no CPT, ATP luminescence, 48 h; further: potency means the concentration at half of the fitted maximal effect; nearly all actives have a fitted effect of over 55% in size
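Growth kinetics read by CellTiter-Glo luminescence after ≥48 hr at 37 °C. Cells: DT40 Tdp1-/- stably carrying human TDP1, 400 per well, compound exposure in the absence of CPT (DMSO vehicle).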
Active calls of the source: *; ! = a repeat was not active; [ ] = remark or other dose. Unless noted, the call rests on the fitted dose curve; in most records, active means well fitted curve in the direction sought with a large enough effect; inconclusive means small, poorly fitted or top-dose-only effect, or another doubt; inactive means no such curve, though single readings can be large; an effect the other way counts as inactive or inconclusive. Unless noted, on the % scale 0 is the no-effect control and ±100 the full control effect.

Results for N[C@H](CO)Cc1ccccc1 ?
DT40 TDP1 CPT: 17%; HT1080-NT tox: -11%; IL1B secr inh: 14; HT1080 IDH1KD tx: 29µM*; DT40 TDP1 no CPT: 1%

Results for Cc1ccc(-c2cc(C(F)F)n3ncc(C(=O)N4CCc5ccccc5C4)c3n2)cc1 ?
DT40 TDP1 CPT: inconclusive; HT1080-NT tox: 6%; IL1B secr inh: 0; ELG1 DNA repair: -12%; HT1080 IDH1KD tx: 10%; DT40 TDP1 no CPT: 26µM*

What do the screens show for `Cc1[nH]ccc2c1[nH]c1cc(=O)ccc12`?
DT40 TDP1 CPT: 8.2µM*; HT1080-NT tox: inconclusive; IL1B secr inh: -26; ELG1 DNA repair: inconclusive; HT1080 IDH1KD tx: inconclusive; DT40 TDP1 no CPT: 13µM*

How did O=C1NCN(c2ccccc2)C12CCN(C(c1nnnn1Cc1ccccc1)C1CC1)CC2 (configuration not stated) do in these assays?
DT40 TDP1 CPT: inconclusive; HT1080-NT tox: -2%; IL1B secr inh: -12; HT1080 IDH1KD tx: -23%; DT40 TDP1 no CPT: 21µM*

How did Cc1cccc(OP(=O)(Nc2cccnc2)Oc2cccc(C)c2)c1 do in these assays?
DT40 TDP1 CPT: inconclusive; HT1080-NT tox: -1%; IL1B secr inh: -23; ELG1 DNA repair: inconclusive; HT1080 IDH1KD tx: 1%; DT40 TDP1 no CPT: inconclusive

Results for COCCCNC(=O)c1c(NC(=O)c2ccco2)n(Cc2ccccc2)c2nc3ccccc3nc12 ?
DT40 TDP1 CPT: inconclusive; HT1080-NT tox: inconclusive; IL1B secr inh: -3; ELG1 DNA repair: -10%; HT1080 IDH1KD tx: inconclusive; DT40 TDP1 no CPT: 26µM*

Results for COc1ccc(NS(=O)(=O)c2ccc3c(c2)oc(=O)n3C)cc1Cl ?
DT40 TDP1 CPT: 13µM*!; HT1080-NT tox: 2%; IL1B secr inh: 12; ELG1 DNA repair: -5%; HT1080 IDH1KD tx: 0%; DT40 TDP1 no CPT: 16µM*

What do the screens show for `CCCCC/C=C\C/C=C\C/C=C\C/C=C\CCCC(=O)NCC(=O)O`?
DT40 TDP1 CPT: 2%[4.12 µM]; DT40 TDP1 no CPT: -3%[4.12 µM]

How did C[C@]12CC[C@H](O)CC1=CC(=O)C1C2CC[C@]2(C)C(=O)CCC12 (some centres not stated) do in these assays?
DT40 TDP1 CPT: -7%; HT1080-NT tox: 5%; IL1B secr inh: -7; ELG1 DNA repair: -1%; HT1080 IDH1KD tx: 8%; DT40 TDP1 no CPT: -3%

Results for CN(Cc1cccc(-c2ccncc2)c1)C(=O)Oc1ccccc1Cl ?
DT40 TDP1 CPT: inconclusive; HT1080-NT tox: -17%; IL1B secr inh: 18; HT1080 IDH1KD tx: -29%; DT40 TDP1 no CPT: inconclusive

What do the screens show for `CN(Cc1cccc(-c2ccncc2)c1)C(=O)Oc1ccccc1Cc1ccccc1`?
DT40 TDP1 CPT: inconclusive; HT1080-NT tox: 18µM*; IL1B secr inh: 0; HT1080 IDH1KD tx: 13µM*; DT40 TDP1 no CPT: 16µM*

How did O=c1[nH]c(=O)n(Cc2ccco2)c(O)c1C=NC1CCN(Cc2ccccc2)CC1 do in these assays?
DT40 TDP1 CPT: inconclusive; HT1080-NT tox: -2%; IL1B secr inh: 34; ELG1 DNA repair: -6%; HT1080 IDH1KD tx: -2%; DT40 TDP1 no CPT: -8%

How did CC(C)(C)OC(=O)N(CCc1ccccc1)Cc1ccc(OCc2cccc(NC(=O)c3ccccc3)c2)cc1 do in these assays?
DT40 TDP1 CPT: inconclusive; HT1080-NT tox: 16%; IL1B secr inh: -3; HT1080 IDH1KD tx: 5%; DT40 TDP1 no CPT: 21µM*

Results for Cc1nnc2n1-c1ccc(Cl)cc1C(c1ccccc1Cl)=NC2 ?
DT40 TDP1 CPT: -3%; DT40 TDP1 no CPT: -3%

How did COc1cccc(-n2c(/C=C\c3ccc(Cl)cc3)nc3ccccc3c2=O)c1 do in these assays?
DT40 TDP1 CPT: inconclusive; DT40 TDP1 no CPT: 18µM*

Results for CN[C@@H](C)Cc1ccccc1 ?
DT40 TDP1 CPT: -3%[92.5 µM]; DT40 TDP1 no CPT: -11%[92.5 µM]

How did CCn1ccnc1CN1CCCC(C(=O)c2ccc(OC)cc2OC)C1 (configuration not stated) do in these assays?
DT40 TDP1 CPT: inconclusive; HT1080-NT tox: -9%; IL1B secr inh: 20; ELG1 DNA repair: -1%; HT1080 IDH1KD tx: -7%; DT40 TDP1 no CPT: inconclusive

How did O=C(N=Nc1c(O)[nH]c(=O)[nH]c1=O)C1COc2cc3ccccc3cc2O1 (configuration not stated) do in these assays?
DT40 TDP1 CPT: 18µM*; HT1080-NT tox: -4%; IL1B secr inh: -13; ELG1 DNA repair: inconclusive; HT1080 IDH1KD tx: 0%; DT40 TDP1 no CPT: inconclusive

How did Cc1ccc2c(c1)N(N=O)CCC2 do in these assays?
DT40 TDP1 CPT: -11%; HT1080-NT tox: 9%; IL1B secr inh: 10; ELG1 DNA repair: 27%; HT1080 IDH1KD tx: 10%; DT40 TDP1 no CPT: 4%

How did C[C@@H]1CN([C@@H](C)CO)C(=O)CCCn2nncc2CO[C@H]1CN(C)C(=O)Oc1cccc2ccccc12 do in these assays?
DT40 TDP1 CPT: 1%; HT1080-NT tox: 15%; IL1B secr inh: 14; HT1080 IDH1KD tx: -2%; DT40 TDP1 no CPT: -24%

How did CSc1cccc(NC(=O)C2CCN(C(=O)c3cnn(-c4ccccc4)c3-n3cccc3)CC2)c1 do in these assays?
DT40 TDP1 CPT: 16µM*; DT40 TDP1 no CPT: 18µM*

How did CN(c1ccc(OCC(=O)N2CCN(C/C=C/c3ccccc3)CC2)cc1)S(=O)(=O)c1cccs1 do in these assays?
DT40 TDP1 CPT: 13µM*; HT1080-NT tox: -26%; IL1B secr inh: -5; ELG1 DNA repair: 13µM*; HT1080 IDH1KD tx: -23%; DT40 TDP1 no CPT: 5.8µM*

Results for Cc1cccc(N2CCN(Cc3ccc4c(c3)OCO4)CC2)c1C ?
DT40 TDP1 CPT: inconclusive; HT1080-NT tox: -27%; IL1B secr inh: 11; ELG1 DNA repair: -19%; HT1080 IDH1KD tx: inconclusive; DT40 TDP1 no CPT: inconclusive

Results for Cc1cccc(Cc2cnc(NC(=O)c3ccc4c(c3)CC(c3ccccc3)OC4=O)s2)c1 (configuration not stated) ?
DT40 TDP1 CPT: 26µM*; DT40 TDP1 no CPT: 21µM*

Assay outcomes deposited in PubChem BioAssay by National Center for Advancing Translational Sciences (NCATS).
